{"source": "the supplement of paper PMC10849652", "note": "Targets with a hit are over-represented here; the source holds about 7,900 in all. About 0.6% of all pairs of compound and target were hits.", "data": [{"compound": "CS(=O)(=O)CCNCc1ccc(-c2ccc3ncnc(Nc4ccc(OCc5cccc(F)c5)c(Cl)c4)c3c2)o1 [lapatinib]", "assay": "log2 fold change, soluble protein after heating vs DMSO (PISA); higher = thermal stabilisation; K562 cells, 10 uM, 30 min; active = over 0.2 and 3.5 SD of the protein, either way, in both replicates (recomputed)", "outline": "(§1)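 For each measurement, 10 μM compound was applied for 30 min to K562 cells at 2×10^6 cells/mL. Aliquots were heated for 3 min across 48°C-58°C, pooled, and extracted in PBS with 0.5% NP-40 at 4°C; the supernatant after 21,000xg for 90 min was soluble protein. This was quantified by TMTpro 16plex LC-MS/MS with channel sums equalised, and thermal stability was reported relative to control samples from duplicates, on a log2 fold-change scale.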", "values": [{"target": "LTV1 (UniProt Q96GA3)", "log2 fold change": "0.05 (inactive)"}, {"target": "LMNB1 (UniProt P20700)", "log2 fold change": "0.087 (inactive)"}, {"target": "LNPK (UniProt Q9C0E8)", "sequence (Q9C0E8 whole entry, looked up)": "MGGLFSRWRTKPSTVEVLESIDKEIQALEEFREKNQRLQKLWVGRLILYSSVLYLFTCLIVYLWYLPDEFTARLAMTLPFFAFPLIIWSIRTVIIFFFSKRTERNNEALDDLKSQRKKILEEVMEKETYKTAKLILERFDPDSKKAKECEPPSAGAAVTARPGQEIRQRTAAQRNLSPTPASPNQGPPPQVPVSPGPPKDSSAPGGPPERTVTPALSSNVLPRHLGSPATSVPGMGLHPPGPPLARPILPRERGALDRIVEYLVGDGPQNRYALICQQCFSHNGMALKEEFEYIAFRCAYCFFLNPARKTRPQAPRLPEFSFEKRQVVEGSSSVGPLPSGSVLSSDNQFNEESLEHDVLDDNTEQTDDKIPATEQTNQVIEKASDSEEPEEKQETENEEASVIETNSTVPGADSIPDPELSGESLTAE", "log2 fold change": "-0.008 (inactive)"}, {"target": "LDAH isoform 2 (UniProt Q9H6V9)", "log2 fold change": "-0.005 (inactive)"}, {"target": "IL27RA (UniProt Q6UWB1)", "log2 fold change": "0.043 (inactive)"}, {"target": "KIF2C (UniProt Q99661)", "log2 fold change": "-0.048 (inactive)"}, {"target": "LAMP2 (UniProt P13473)", "log2 fold change": "-0.079 (inactive)"}, {"target": "LMNB2 (UniProt Q03252)", "log2 fold change": "0.059 (inactive)"}, {"target": "MAP1LC3B2 (UniProt A6NCE7)", "log2 fold change": "-0.011 (inactive)"}, {"target": "METAP1D (UniProt Q6UB28)", "log2 fold change": "-0.062 (inactive)"}, {"target": "LIMD1 (UniProt Q9UGP4)", "log2 fold change": "0.06 (inactive)"}, {"target": "MED17 (UniProt Q9NVC6)", "sequence (Q9NVC6 whole entry, looked up)": "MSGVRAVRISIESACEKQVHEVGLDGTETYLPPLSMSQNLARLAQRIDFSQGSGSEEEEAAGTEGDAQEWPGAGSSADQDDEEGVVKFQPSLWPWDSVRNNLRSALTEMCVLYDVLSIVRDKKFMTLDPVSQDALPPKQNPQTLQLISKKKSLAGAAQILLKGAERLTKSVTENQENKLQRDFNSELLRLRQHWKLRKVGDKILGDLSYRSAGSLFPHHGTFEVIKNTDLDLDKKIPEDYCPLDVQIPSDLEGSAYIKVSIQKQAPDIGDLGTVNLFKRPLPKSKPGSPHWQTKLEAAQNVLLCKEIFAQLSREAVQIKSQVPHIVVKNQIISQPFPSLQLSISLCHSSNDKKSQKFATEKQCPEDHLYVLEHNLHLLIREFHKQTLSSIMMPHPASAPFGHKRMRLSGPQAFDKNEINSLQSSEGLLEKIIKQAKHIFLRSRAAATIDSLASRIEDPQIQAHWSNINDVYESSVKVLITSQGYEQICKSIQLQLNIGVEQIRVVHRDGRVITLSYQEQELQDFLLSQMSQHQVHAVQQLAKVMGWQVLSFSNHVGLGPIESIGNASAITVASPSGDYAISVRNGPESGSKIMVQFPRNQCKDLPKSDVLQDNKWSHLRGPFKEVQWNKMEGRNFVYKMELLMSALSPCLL", "log2 fold change": "-0.063 (inactive)"}, {"target": "KIF3A (UniProt Q9Y496)", "log2 fold change": "-0.063 (inactive)"}, {"target": "IKZF1 (UniProt Q13422)", "log2 fold change": "-0.041 (inactive)"}, {"target": "KSR1 (UniProt Q8IVT5)", "log2 fold change": "0.087 (inactive)"}, {"target": "MAIP1 (UniProt Q8WWC4)", "log2 fold change": "0.036 (inactive)"}, {"target": "LPGAT1 (UniProt Q92604)", "log2 fold change": "0.15 (inactive)"}, {"target": "LTO1 (UniProt Q8WV07)", "sequence (Q8WV07 whole entry, looked up)": "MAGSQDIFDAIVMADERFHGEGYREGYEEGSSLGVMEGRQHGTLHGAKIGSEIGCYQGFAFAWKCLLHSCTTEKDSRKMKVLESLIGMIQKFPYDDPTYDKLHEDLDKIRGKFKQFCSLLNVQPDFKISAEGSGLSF", "log2 fold change": "-0.016 (inactive)"}, {"target": "LARP4 isoform 4 (UniProt Q71RC2)", "log2 fold change": "0.054 (inactive)"}, {"target": "IMMP1L (UniProt Q96LU5)", "log2 fold change": "-0.062 (inactive)"}, {"target": "LRBA (UniProt P50851)", "log2 fold change": "0.009 (inactive)"}, {"target": "LMBRD2 (UniProt Q68DH5)", "log2 fold change": "0.026 (inactive)"}, {"target": "MAP2K2 (UniProt P36507)", "log2 fold change": "-0.069 (inactive)"}, {"target": "ITM2B (UniProt Q9Y287)", "log2 fold change": "-0.116 (inactive)"}, {"target": "IPO13 (UniProt O94829)", "sequence (O94829 whole entry, looked up)": "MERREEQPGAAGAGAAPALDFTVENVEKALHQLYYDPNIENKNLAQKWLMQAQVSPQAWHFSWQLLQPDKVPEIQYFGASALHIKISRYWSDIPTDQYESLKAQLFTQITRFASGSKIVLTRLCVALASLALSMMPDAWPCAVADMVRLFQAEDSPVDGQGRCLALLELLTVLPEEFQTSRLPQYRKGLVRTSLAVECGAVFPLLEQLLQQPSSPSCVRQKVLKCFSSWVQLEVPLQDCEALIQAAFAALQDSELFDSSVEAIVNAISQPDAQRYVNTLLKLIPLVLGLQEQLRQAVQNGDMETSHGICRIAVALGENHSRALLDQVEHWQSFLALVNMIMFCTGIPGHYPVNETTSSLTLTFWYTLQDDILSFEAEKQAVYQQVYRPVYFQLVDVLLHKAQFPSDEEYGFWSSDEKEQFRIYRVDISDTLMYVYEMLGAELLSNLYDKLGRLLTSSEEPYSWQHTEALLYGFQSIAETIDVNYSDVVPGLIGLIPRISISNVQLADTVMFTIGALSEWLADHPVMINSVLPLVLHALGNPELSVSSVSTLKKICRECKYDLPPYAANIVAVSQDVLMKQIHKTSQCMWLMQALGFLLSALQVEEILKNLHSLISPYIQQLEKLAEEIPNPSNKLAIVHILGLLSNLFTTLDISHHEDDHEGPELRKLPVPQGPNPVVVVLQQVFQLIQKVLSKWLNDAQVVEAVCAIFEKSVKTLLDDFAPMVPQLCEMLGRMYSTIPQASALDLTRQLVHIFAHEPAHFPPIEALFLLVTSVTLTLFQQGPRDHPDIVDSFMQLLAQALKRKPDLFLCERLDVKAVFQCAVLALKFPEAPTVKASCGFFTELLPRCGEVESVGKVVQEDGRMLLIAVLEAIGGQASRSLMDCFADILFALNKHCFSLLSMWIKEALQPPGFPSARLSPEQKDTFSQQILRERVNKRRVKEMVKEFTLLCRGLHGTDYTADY", "log2 fold change": "0.038 (inactive)"}, {"target": "ILRUN (UniProt Q9H6K1)", "log2 fold change": "0.08 (inactive)"}, {"target": "IRF2BPL (UniProt Q9H1B7)", "log2 fold change": "-0.015 (inactive)"}, {"target": "LDLR (UniProt P01130)", "sequence (P01130 whole entry, looked up)": "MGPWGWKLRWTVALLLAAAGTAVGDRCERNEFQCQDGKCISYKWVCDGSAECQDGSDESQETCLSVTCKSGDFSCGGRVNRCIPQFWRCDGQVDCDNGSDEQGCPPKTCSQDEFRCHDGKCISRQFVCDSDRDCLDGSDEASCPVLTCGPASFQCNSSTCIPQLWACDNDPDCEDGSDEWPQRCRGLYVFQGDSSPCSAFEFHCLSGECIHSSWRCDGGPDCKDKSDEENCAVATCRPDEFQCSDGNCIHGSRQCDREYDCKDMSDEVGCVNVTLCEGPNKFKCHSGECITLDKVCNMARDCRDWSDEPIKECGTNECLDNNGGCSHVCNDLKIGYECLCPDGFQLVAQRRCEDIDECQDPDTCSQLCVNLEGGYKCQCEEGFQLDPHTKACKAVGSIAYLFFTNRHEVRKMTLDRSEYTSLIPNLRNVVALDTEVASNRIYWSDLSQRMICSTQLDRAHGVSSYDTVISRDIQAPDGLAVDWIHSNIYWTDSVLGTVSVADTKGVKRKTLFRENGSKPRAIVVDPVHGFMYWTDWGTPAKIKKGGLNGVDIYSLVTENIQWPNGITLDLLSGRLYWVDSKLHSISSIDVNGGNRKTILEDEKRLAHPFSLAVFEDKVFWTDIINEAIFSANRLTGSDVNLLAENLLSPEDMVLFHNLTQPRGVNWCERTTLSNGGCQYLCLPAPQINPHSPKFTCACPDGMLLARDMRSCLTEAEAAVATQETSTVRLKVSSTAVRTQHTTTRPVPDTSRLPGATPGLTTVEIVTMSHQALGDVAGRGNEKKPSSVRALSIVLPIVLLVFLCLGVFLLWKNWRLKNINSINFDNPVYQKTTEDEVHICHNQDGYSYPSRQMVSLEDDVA", "log2 fold change": "0.042 (inactive)"}, {"target": "LUC7L3 (UniProt O95232)", "log2 fold change": "0.045 (inactive)"}, {"target": "MAP2K7 isoform 4 (UniProt O14733)", "log2 fold change": "-0.016 (inactive)"}, {"target": "MDC1 (UniProt Q14676)", "log2 fold change": "0.077 (inactive)"}, {"target": "MAP2K1 (UniProt Q02750)", "log2 fold change": "-0.045 (inactive)"}, {"target": "MARK3 (UniProt P27448)", "log2 fold change": "0.022 (inactive)"}, {"target": "KIF21A isoform 4 (UniProt Q7Z4S6)", "log2 fold change": "0.001 (inactive)"}, {"target": "LEMD3 (UniProt Q9Y2U8)", "sequence (Q9Y2U8 whole entry, looked up)": "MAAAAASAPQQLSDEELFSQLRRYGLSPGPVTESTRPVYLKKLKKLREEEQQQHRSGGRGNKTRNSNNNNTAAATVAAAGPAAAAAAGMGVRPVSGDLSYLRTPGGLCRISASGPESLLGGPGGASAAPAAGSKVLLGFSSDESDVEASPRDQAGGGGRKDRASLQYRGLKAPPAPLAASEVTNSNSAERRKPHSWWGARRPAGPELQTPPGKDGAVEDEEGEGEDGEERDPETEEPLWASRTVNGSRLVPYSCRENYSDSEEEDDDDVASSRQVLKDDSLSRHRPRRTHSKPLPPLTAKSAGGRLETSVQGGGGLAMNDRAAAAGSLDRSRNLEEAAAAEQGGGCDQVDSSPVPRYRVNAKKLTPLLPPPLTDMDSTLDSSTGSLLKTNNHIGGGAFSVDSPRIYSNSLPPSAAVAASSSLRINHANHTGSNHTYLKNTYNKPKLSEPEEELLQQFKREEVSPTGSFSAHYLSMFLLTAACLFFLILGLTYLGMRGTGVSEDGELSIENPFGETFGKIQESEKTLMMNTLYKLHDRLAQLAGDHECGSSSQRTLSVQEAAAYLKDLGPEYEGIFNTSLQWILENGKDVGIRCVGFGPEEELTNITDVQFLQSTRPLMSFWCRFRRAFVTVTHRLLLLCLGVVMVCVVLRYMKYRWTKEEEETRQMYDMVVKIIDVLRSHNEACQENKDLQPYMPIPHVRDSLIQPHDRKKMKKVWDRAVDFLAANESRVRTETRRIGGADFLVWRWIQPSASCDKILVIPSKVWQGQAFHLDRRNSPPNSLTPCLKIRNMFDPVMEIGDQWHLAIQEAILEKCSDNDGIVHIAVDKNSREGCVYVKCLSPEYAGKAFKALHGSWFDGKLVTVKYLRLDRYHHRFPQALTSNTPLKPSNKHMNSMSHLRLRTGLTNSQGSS", "log2 fold change": "0.044 (inactive)"}, {"target": "KDM5D isoform 3 (UniProt Q9BY66)", "log2 fold change": "-0.047 (inactive)"}, {"target": "IK (UniProt Q13123)", "log2 fold change": "-0.008 (inactive)"}, {"target": "KLC2 (UniProt Q9H0B6)", "log2 fold change": "-0.005 (inactive)"}, {"target": "INPP5B (UniProt P32019)", "sequence (P32019 whole entry, looked up)": "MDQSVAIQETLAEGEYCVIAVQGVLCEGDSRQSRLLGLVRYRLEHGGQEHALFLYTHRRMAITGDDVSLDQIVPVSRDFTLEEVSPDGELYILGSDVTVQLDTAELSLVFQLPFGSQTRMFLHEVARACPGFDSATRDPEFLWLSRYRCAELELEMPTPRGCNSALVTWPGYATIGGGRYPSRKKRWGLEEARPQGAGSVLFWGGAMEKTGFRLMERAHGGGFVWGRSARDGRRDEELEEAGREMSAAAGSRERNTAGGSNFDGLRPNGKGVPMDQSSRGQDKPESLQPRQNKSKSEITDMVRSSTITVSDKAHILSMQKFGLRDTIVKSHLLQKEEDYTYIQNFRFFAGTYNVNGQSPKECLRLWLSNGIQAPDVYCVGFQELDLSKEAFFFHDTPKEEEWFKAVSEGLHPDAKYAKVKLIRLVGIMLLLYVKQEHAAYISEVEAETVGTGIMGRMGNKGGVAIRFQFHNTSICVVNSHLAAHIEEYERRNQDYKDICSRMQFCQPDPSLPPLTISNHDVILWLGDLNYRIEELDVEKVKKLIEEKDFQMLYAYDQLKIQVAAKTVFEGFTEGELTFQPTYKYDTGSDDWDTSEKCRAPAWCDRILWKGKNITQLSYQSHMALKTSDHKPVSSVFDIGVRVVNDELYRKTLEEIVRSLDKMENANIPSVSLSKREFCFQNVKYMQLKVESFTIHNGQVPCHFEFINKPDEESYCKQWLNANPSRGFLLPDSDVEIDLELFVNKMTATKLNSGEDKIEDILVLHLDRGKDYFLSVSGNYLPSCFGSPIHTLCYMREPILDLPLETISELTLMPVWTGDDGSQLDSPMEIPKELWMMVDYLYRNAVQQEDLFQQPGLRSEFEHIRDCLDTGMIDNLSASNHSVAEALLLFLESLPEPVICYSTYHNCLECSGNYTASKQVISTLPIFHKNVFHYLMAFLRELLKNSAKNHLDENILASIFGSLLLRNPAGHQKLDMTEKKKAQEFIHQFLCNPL", "log2 fold change": "0.006 (inactive)"}]}, {"compound": "CS(=O)(=O)N1CCN(Cc2cc3nc(-c4cccc5[nH]ncc45)nc(N4CCOCC4)c3s2)CC1 [pictilisib]", "assay": "log2 fold change, soluble protein after heating vs DMSO (PISA); higher = thermal stabilisation; K562 cells, 10 uM, 30 min; active = over 0.2 and 3.5 SD of the protein, either way, in both replicates (recomputed)", "outline": "as §1", "values": [{"target": "LTV1 (UniProt Q96GA3)", "log2 fold change": "0 (inactive)"}, {"target": "LMNB1 (UniProt P20700)", "log2 fold change": "0.005 (inactive)"}, {"target": "LNPK (UniProt Q9C0E8)", "log2 fold change": "0.017 (inactive)"}, {"target": "LDAH isoform 2 (UniProt Q9H6V9)", "log2 fold change": "0.075 (inactive)"}, {"target": "KIF2C (UniProt Q99661)", "log2 fold change": "0.008 (inactive)"}, {"target": "LAMP2 (UniProt P13473)", "log2 fold change": "0.046 (inactive)"}, {"target": "LMNB2 (UniProt Q03252)", "log2 fold change": "0.03 (inactive)"}, {"target": "MAP1LC3B2 (UniProt A6NCE7)", "log2 fold change": "-0.004 (inactive)"}, {"target": "LIMD1 (UniProt Q9UGP4)", "log2 fold change": "-0.043 (inactive)"}, {"target": "MED17 (UniProt Q9NVC6)", "log2 fold change": "0.089 (inactive)"}, {"target": "KIF3A (UniProt Q9Y496)", "log2 fold change": "0.146 (inactive)"}, {"target": "IKZF1 (UniProt Q13422)", "log2 fold change": "0.026 (inactive)"}, {"target": "KSR1 (UniProt Q8IVT5)", "log2 fold change": "0.176 (inactive)"}, {"target": "MAIP1 (UniProt Q8WWC4)", "log2 fold change": "0.01 (inactive)"}, {"target": "LTO1 (UniProt Q8WV07)", "log2 fold change": "0.038 (inactive)"}, {"target": "LARP4 isoform 4 (UniProt Q71RC2)", "log2 fold change": "-0.068 (inactive)"}, {"target": "LRBA (UniProt P50851)", "log2 fold change": "-0.015 (inactive)"}, {"target": "LMBRD2 (UniProt Q68DH5)", "log2 fold change": "0.057 (inactive)"}, {"target": "MAP2K2 (UniProt P36507)", "log2 fold change": "-0.023 (inactive)"}, {"target": "IPO13 (UniProt O94829)", "log2 fold change": "0.109 (inactive)"}, {"target": "IRF2BPL (UniProt Q9H1B7)", "log2 fold change": "0.071 (inactive)"}, {"target": "LDLR (UniProt P01130)", "log2 fold change": "0.078 (inactive)"}, {"target": "LUC7L3 (UniProt O95232)", "log2 fold change": "0.011 (inactive)"}, {"target": "MAP2K7 isoform 4 (UniProt O14733)", "log2 fold change": "0.137 (inactive)"}, {"target": "MDC1 (UniProt Q14676)", "log2 fold change": "0.08 (inactive)"}, {"target": "MAP2K1 (UniProt Q02750)", "log2 fold change": "0.04 (inactive)"}, {"target": "MARK3 (UniProt P27448)", "log2 fold change": "-0.033 (inactive)"}, {"target": "KIF21A isoform 4 (UniProt Q7Z4S6)", "log2 fold change": "0.037 (inactive)"}, {"target": "LEMD3 (UniProt Q9Y2U8)", "log2 fold change": "0.047 (inactive)"}, {"target": "KDM5D isoform 3 (UniProt Q9BY66)", "log2 fold change": "0.049 (inactive)"}, {"target": "IK (UniProt Q13123)", "log2 fold change": "-0.035 (inactive)"}, {"target": "KLC2 (UniProt Q9H0B6)", "log2 fold change": "0.083 (inactive)"}, {"target": "INPP5B (UniProt P32019)", "log2 fold change": "0.04 (inactive)"}]}]}
